According to PubChem BioAssay (EPA / NIEHS):
“And” between values parts separate entries of the source, which are not always exact repeats. Equal entries are not always repeated. A structure can be active in one record and inactive in another. The source made the active and inactive calls. How the source made its calls: active means hit-call score of the fitted dose curve at least 0.9, where 1 is the maximum; inactive means score below 0.9.

How the values were obtained:
[1] = read-out: Tissue plasminogen activator (tPA), PLAT (gene 5327); test: BSK_BE3C_tPA: BioMAP Diversity Plus: BE3C Assay for Tissue plasminogen activator (tPA) Biomarker Activity (AID 2283041); conditions: primary human bronchial epithelial cells; actives raise or lower the signal
Method in brief: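 Bidirectional curve fitting relative to DMSO defined activity, with tPA detected by ELISA in chemically treated human bronchial epithelial primary cells at 24 hours.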

[2] = read-out: Interleukin-8 (IL8), CXCL8 (gene 3576); test: BSK_CASM3C_IL8: BioMAP Diversity Plus: CASM3C Assay for Interleukin-8 (IL8) Biomarker Activity (AID 2283042); conditions: primary human coronary artery smooth muscle cells; actives raise or lower the signal;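 further: IL-8 protein level quantified by ELISA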
[3] = read-out: Human Leukocyte Antigen - DR isotype (HLADR), HLA-DRA (gene 3122); test: BSK_CASM3C_HLADR: BioMAP Diversity Plus: CASM3C Assay for Human Leukocyte Antigen - DR isotype (HLADR) Biomarker Activity (AID 2283043); conditions: primary human coronary artery smooth muscle cells; actives raise or lower the signal;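 further: cell-surface HLA-DR protein level quantified by ELISA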
[4] = read-out: Macrophage colony-stimulating factor (MCSF), CSF1 (gene 1435); test: BSK_CASM3C_MCSF: BioMAP Diversity Plus: CASM3C Assay for Macrophage colony-stimulating factor (MCSF) Biomarker Activity (AID 2283044); conditions: primary human coronary artery smooth muscle cells; actives raise or lower the signal;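 further: M-CSF protein amount quantified by ELISA after 24 h exposure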
[5] = read-out: Low-density lipoprotein receptor (LDLR), LDLR (gene 3949); test: BSK_CASM3C_LDLR: BioMAP Diversity Plus: CASM3C Assay for Low-density lipoprotein receptor (LDLR) Biomarker Activity (AID 2283045); conditions: primary human coronary artery smooth muscle cells; actives raise or lower the signal;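 further: LDLR protein level on the cell surface quantified by ELISA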
[6] = read-out: Monocyte Chemoattractant Protein-1 (MCP1), CCL2 (gene 6347); test: BSK_CASM3C_MCP1: BioMAP Diversity Plus: CASM3C Assay for Monocyte Chemoattractant Protein-1 (MCP1) Biomarker Activity (AID 2283046); conditions: primary human coronary artery smooth muscle cells; actives raise or lower the signal;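 further: MCP-1 level quantified by ELISA 24 h after dosing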
[7] = BSK_CASM3C_Proliferation: Cell Proliferation Assessment in the BioMAP Diversity Plus: CASM3C Assay (AID 2283047); conditions: primary human coronary artery smooth muscle cells;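 further: sulforhodamine B total protein stain as relative cell number at 560 nm; sub-confluent cells exposed 48 h before staining; fitted both ways against DMSO so gain or loss of cell number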
[8] = read-out: Monokine induced gamma interferon (MIG), CXCL9 (gene 4283); test: BSK_CASM3C_MIG: BioMAP Diversity Plus: CASM3C Assay for Monokine induced gamma interferon (MIG) Biomarker Activity (AID 2283048); conditions: primary human coronary artery smooth muscle cells; actives raise or lower the signal;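 further: MIG protein level measured by ELISA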
[9] = read-out: serum amyloid A (SAA), SAA1 (gene 6288); test: BSK_CASM3C_SAA: BioMAP Diversity Plus: CASM3C Assay for serum amyloid A (SAA) Biomarker Activity (AID 2283049); conditions: primary human coronary artery smooth muscle cells; actives raise or lower the signal;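 further: SAA protein level quantified by ELISA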
[10] = BSK_CASM3C_SRB: Viability Assessment in the BioMAP Diversity Plus: CASM3C Assay (AID 2283050); conditions: primary human coronary artery smooth muscle cells;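 further: total protein by SRB staining as cytotoxicity measure in parallel cultures; cells exposed to compound for 24 h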
[11] = read-out: Thrombomodulin, THBD (gene 7056); test: BSK_CASM3C_Thrombomodulin: BioMAP Diversity Plus: CASM3C Assay for Thrombomodulin Biomarker Activity (AID 2283051); conditions: primary human coronary artery smooth muscle cells; actives raise or lower the signal;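 further: thrombomodulin protein level measured by ELISA 24 h after dosing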
[12] = read-out: Tissue Factor, F3 (gene 2152); test: BSK_CASM3C_TissueFactor: BioMAP Diversity Plus: CASM3C Assay for Tissue Factor Biomarker Activity (AID 2283052); conditions: primary human coronary artery smooth muscle cells; actives raise or lower the signal;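 further: cell surface tissue factor protein level read by ELISA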
[13] = read-out: Interferon-gamma inducible Protein 10 (IP10), CXCL10 (gene 3627); test: BSK_hDFCGF_IP10: BioMAP Diversity Plus: hDFCGF Assay for Interferon-gamma inducible Protein 10 (IP10) Biomarker Activity (AID 2283053); conditions: primary human foreskin fibroblasts; actives raise or lower the signal
Method in brief: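 IP-10 levels, quantified by ELISA, are taken from human foreskin fibroblast cultures 24 h after chemical treatment, with DMSO serving as negative control and baseline for bidirectional analysis.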

[14] = read-out: Urokinase-type plasminogen activator receptor (uPAR), PLAUR (gene 5329); test: BSK_CASM3C_uPAR: BioMAP Diversity Plus: CASM3C Assay for Urokinase-type plasminogen activator receptor (uPAR) Biomarker Activity (AID 2283054); conditions: primary human coronary artery smooth muscle cells; actives raise or lower the signal;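 further: cell-surface uPAR protein level quantified by ELISA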
[15] = read-out: Vascular cell adhesion molecule 1 (VCAM1), VCAM1 (gene 7412); test: BSK_CASM3C_VCAM1: BioMAP Diversity Plus: CASM3C Assay for Vascular cell adhesion molecule 1 (VCAM1) Biomarker Activity (AID 2283055); conditions: primary human coronary artery smooth muscle cells; actives raise or lower the signal;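 further: VCAM-1 protein level quantified by ELISA on the cells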
[16] = read-out: Collagen III, COL3A1 (gene 1281); test: BSK_hDFCGF_CollagenIII: BioMAP Diversity Plus: hDFCGF Assay for Collagen III Biomarker Activity (AID 2283056); conditions: primary human foreskin fibroblasts; actives raise or lower the signal
Method in brief: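 Cells: human foreskin fibroblasts, primary. Dosing followed by 24 h incubation, then ELISA for collagen III. Both increases and decreases scored relative to DMSO.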

[17] = read-out: Epidermal growth factor receptor (EGFR), EGFR (gene 1956); test: BSK_hDFCGF_EGFR: BioMAP Diversity Plus: hDFCGF Assay for Epidermal growth factor receptor (EGFR) Biomarker Activity (AID 2283057); conditions: primary human foreskin fibroblasts; actives raise or lower the signal
Method in brief: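 Measured by ELISA: EGFR levels on primary human foreskin fibroblasts 24 h after chemical treatment, analysed relative to DMSO with bidirectional fitting.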

[18] = read-out: Interleukin-8 (IL8), CXCL8 (gene 3576); test: BSK_hDFCGF_IL8: BioMAP Diversity Plus: hDFCGF Assay for Interleukin-8 (IL8) Biomarker Activity (AID 2283058); conditions: primary human foreskin fibroblasts; actives raise or lower the signal
Method in brief: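 IL-8 levels from compound-treated primary human fibroblasts were read by ELISA at 24 h, with DMSO serving as baseline for bidirectional fitting.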

[19] = BSK_hDFCGF_Proliferation: Cell Proliferation Assessment in the BioMAP Diversity Plus: hDFCGF Assay (AID 2283059); conditions: primary human foreskin fibroblasts;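 further: curves fitted for both rise and fall of signal versus DMSO baseline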
Method in brief: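 Primary human foreskin fibroblasts, sub-confluent; […]; 10% TCA fix, 0.1% SRB stain, A560 total protein. Gain/loss fitted bidirectionally vs DMSO control.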

[20] = read-out: Macrophage colony-stimulating factor (MCSF), CSF1 (gene 1435); test: BSK_hDFCGF_MCSF: BioMAP Diversity Plus: hDFCGF Assay for Macrophage colony-stimulating factor (MCSF) Biomarker Activity (AID 2283060); conditions: primary human foreskin fibroblasts; actives raise or lower the signal
Method in brief: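 M-CSF levels, determined by ELISA, are taken at 24 h after dosing human skin fibroblasts. Responses in either direction are fitted with DMSO serving as the baseline.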

Measured: AC50

O=C(Cl)C(F)(F)C(F)(F)C(F)(F)C(F)(F)C(F)(F)C(F)(F)F
active: [17] 2.04 µM
inactive: [1] | [2] | [3] | [4] | [5] | [6] | [7] | [8] | [9] | [10] | [11] | [12] | [13] | [14] | [15] | [16] | [17] | [18] | [19] | [20]

OCC(F)(F)C(F)(F)C(F)(F)C(F)(F)C(F)(F)C(F)(F)CO
inactive: all assays above

FC(F)(F)C(F)(F)C(F)(F)C(F)(F)C(F)(F)C(F)(F)CC[Si](Cl)(Cl)Cl
inactive: all assays above

C[C@]12CC[C@H]3C(=CCc4cc(O)ccc43)[C@@H]1CCC2=O
active: [5] 14.3 µM
inactive: all other assays above

NC(=O)C(F)(F)C(F)(F)C(F)(F)C(F)F
inactive: all assays above

CCOC(C=C(C)CCC=C(C)C)OCC
active: [3] 20 µM | [4] 20 µM | [5] 10.3 µM | [6] 28.9 µM | [7] 33.7 µM | [8] 34.4 µM | [10] 32.1 µM | [12] 28.6 µM | [13] 29.8 µM | [14] 31.4 µM | [15] 25.7 µM | [16] 29 µM | [19] 32.2 µM | [20] 32.8 µM
inactive: [1] | [2] | [9] | [11] | [17] | [18]

C=CC(=O)OCCC(F)(F)C(F)(F)C(F)(F)C(F)(F)F
active: [7] 15 µM | [8] 41.1 µM and 30 µM | [15] 30 µM | [16] 21.9 µM | [19] 7.58 µM | [20] 21 µM and 15 µM
inactive: [1] | [2] | [3] | [4] | [5] | [6] | [7] | [9] | [10] | [11] | [12] | [14] | [16] | [17] | [18] | [19]

O=C(O)C(F)(F)C(F)(F)C(F)(F)C(=O)O
inactive: all assays above

CNS(=O)(=O)C(F)(F)C(F)(F)C(F)(F)C(F)(F)C(F)(F)C(F)(F)C(F)(F)C(F)(F)F
inactive: [2] | [3] | [4] | [5] | [6] | [7] | [8] | [9] | [10] | [11] | [12] | [13] | [14] | [16] | [17] | [18] | [19] | [20]
active: [1] 220 nM and 654 nM | [7] 35.4 µM | [13] 1.99 µM | [15] 8.2 µM and 1.69 µM

O=C(c1ccccc1)c1ccc(O)cc1O
active: [12] 13.6 µM
inactive: all other assays above
